Experimental data taken from PubChem BioAssay AID1159580 (chemical genetic matrix, 2015).
The campaign covered roughly 5,500 compounds. About 2,000 (36%) were called active. Not shown: some 18% with an inconclusive outcome. Cut-off read from the data, not from the text of the source: active = normalized growth mostly below about 0.91 (no sharp cut-off); inconclusive = no clear call, values can overlap the other calls; inactive = mostly above about 0.92. Some of the results follow.

Assay: chemical genetic growth profiling, strain panel (AID 1159580);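 note: tested at 20 µM; growth read once vehicle control cultures reached saturation at 30 °C; 1 = growth at the plate median or of vehicle wells; lower values mean less growth of the strain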
Settings: growth OD

Measured: normalized growth

C=C[C@H]1CN2CC[C@H]1C[C@@H]2[C@H](O)c1ccnc2ccccc12
inactive: S. cerevisiae deletion strains, locus YKL009W, strain mrt4, stronger effect = lower value 0.976 | S. cerevisiae deletion strains, locus YKL068W, stronger effect = lower value 0.979 | S. cerevisiae deletion strains, locus YKL085W, strain MDH1 (second series), stronger effect = lower value 0.972 | S. cerevisiae deletion strains, locus YKL085W, strain MDH1, stronger effect = lower value 0.972 | S. cerevisiae deletion strains, locus YKL160W, strain elf1, stronger effect = lower value 0.991 | S. cerevisiae deletion strains, locus YKL190W, strain CNB1, stronger effect = lower value 0.99 | S. cerevisiae deletion strains, locus YKR001C, strain vps1, stronger effect = lower value 0.997 | S. cerevisiae deletion strains, locus YKR026C, strain gcn3, stronger effect = lower value 0.991 | S. cerevisiae deletion strains, locus YKR091W, strain srl3, stronger effect = lower value 0.979 | S. cerevisiae deletion strains, locus YLL001W, strain dnm1, stronger effect = lower value 0.989 | S. cerevisiae deletion strains, locus YLL026W, stronger effect = lower value 0.995 | S. cerevisiae deletion strains, locus YLL041C, strain sdh2, stronger effect = lower value 0.987 | S. cerevisiae deletion strains, locus YLR027C, strain aat2, stronger effect = lower value 0.992 | S. cerevisiae deletion strains, locus YLR039C, strain RIC1, stronger effect = lower value 0.98 | S. cerevisiae deletion strains, locus YLR058C, strain SHM2, stronger effect = lower value 0.992 | S. cerevisiae deletion strains, locus YLR102C, strain apc9, stronger effect = lower value 0.988 | S. cerevisiae deletion strains, locus YLR113W, strain HOG1, stronger effect = lower value 0.967 | S. cerevisiae deletion strains, locus YLR221C, strain rsa3, stronger effect = lower value 1.02 | S. cerevisiae deletion strains, locus YLR258W, strain gsy2, stronger effect = lower value 0.991 | S. cerevisiae deletion strains, locus YLR262C, strain YPT6 (second series), stronger effect = lower value 1.01 | S. cerevisiae deletion strains, locus YLR262C, strain YPT6, stronger effect = lower value 0.983 | S. cerevisiae deletion strains, locus YLR268W, strain sec22, stronger effect = lower value 0.937 | S. cerevisiae deletion strains, locus YLR320W, strain mms22, stronger effect = lower value 0.998 | S. cerevisiae deletion strains, locus YLR330W, strain CHS5, stronger effect = lower value 0.986 | S. cerevisiae deletion strains, locus YLR342W, strain FKS1 (second series), stronger effect = lower value 1.11 | S. cerevisiae deletion strains, locus YLR342W, strain FKS1, stronger effect = lower value 0.984 | S. cerevisiae deletion strains, locus YLR357W, strain rsc2, stronger effect = lower value 0.976 | S. cerevisiae deletion strains, locus YLR370C, strain arc18, stronger effect = lower value 0.994 | S. cerevisiae deletion strains, locus YLR371W, strain rom2, stronger effect = lower value 0.977 | S. cerevisiae deletion strains, locus YLR384C, strain iki3, stronger effect = lower value 0.995 | S. cerevisiae deletion strains, locus YLR418C, strain cdc73, stronger effect = lower value 0.982 | S. cerevisiae deletion strains, locus YML016C, strain PPZ1, stronger effect = lower value 0.999 | S. cerevisiae deletion strains, locus YML032C, strain rad52, stronger effect = lower value 0.968 | S. cerevisiae deletion strains, locus YML120C, strain ndi1, stronger effect = lower value 1.01 | S. cerevisiae deletion strains, locus YML124C, strain tub3, stronger effect = lower value 0.986 | S. cerevisiae deletion strains, locus YMR058W, strain fet3, stronger effect = lower value 0.982 | S. cerevisiae deletion strains, locus YMR078C, strain ctf18, stronger effect = lower value 0.983 | S. cerevisiae deletion strains, locus YMR125W, strain sto1, stronger effect = lower value 0.977 | S. cerevisiae deletion strains, locus YMR129W, stronger effect = lower value 0.988 | S. cerevisiae deletion strains, locus YMR205C, strain PFK2, stronger effect = lower value 0.988 | S. cerevisiae deletion strains, locus YMR223W, strain ubp8, stronger effect = lower value 1.01 | S. cerevisiae deletion strains, locus YMR231W, strain pep5, stronger effect = lower value 0.979 | S. cerevisiae deletion strains, locus YMR263W, strain SAP30, stronger effect = lower value 0.989 | S. cerevisiae deletion strains, locus YMR307W, strain GAS1, stronger effect = lower value 1.09 | S. cerevisiae deletion strains, locus YNL067W, strain RPL9B, stronger effect = lower value 0.977 | S. cerevisiae deletion strains, locus YNL071W, strain lat1, stronger effect = lower value 0.988 | S. cerevisiae deletion strains, locus YNL128W, strain TEP1, stronger effect = lower value 0.982 | S. cerevisiae deletion strains, locus YNL153C, strain GIM3, stronger effect = lower value 0.991 | S. cerevisiae deletion strains, locus YNL183C, strain NPR1, stronger effect = lower value 0.951 | S. cerevisiae deletion strains, locus YNL209W, strain ssb2, stronger effect = lower value 0.995 | S. cerevisiae deletion strains, locus YNL233W, strain BNI4, stronger effect = lower value 0.985 | S. cerevisiae deletion strains, locus YNL248C, strain rpa49, stronger effect = lower value 0.982 | S. cerevisiae deletion strains, locus YNL250W, strain rad50, stronger effect = lower value 0.986 | S. cerevisiae deletion strains, locus YNL271C, strain bni1, stronger effect = lower value 0.983 | S. cerevisiae deletion strains, locus YNL298W, strain CLA4, stronger effect = lower value 0.985 | S. cerevisiae deletion strains, locus YNL307C, strain MCK1, stronger effect = lower value 0.992 | S. cerevisiae deletion strains, locus YNL322C, strain KRE1 (second series), stronger effect = lower value 0.975 | S. cerevisiae deletion strains, locus YNL322C, strain KRE1, stronger effect = lower value 0.992 | S. cerevisiae deletion strains, locus YNR049C, strain mso1, stronger effect = lower value 0.986 | S. cerevisiae deletion strains, locus YNR052C, strain pop2, stronger effect = lower value 0.992 | S. cerevisiae deletion strains, locus YOL006C, strain TOP1, stronger effect = lower value 0.992 | S. cerevisiae deletion strains, locus YOL012C, strain htz1 1.51 | S. cerevisiae deletion strains, locus YOL147C, strain pex11, stronger effect = lower value 0.979 | S. cerevisiae deletion strains, locus YOR001W, strain rrp6, stronger effect = lower value 1.01 | S. cerevisiae deletion strains, locus YOR061W, strain CKA2, stronger effect = lower value 0.986 | S. cerevisiae deletion strains, locus YOR069W, strain VPS5, stronger effect = lower value 0.997 | S. cerevisiae deletion strains, locus YOR070C, strain gyp1, stronger effect = lower value 1 | S. cerevisiae deletion strains, locus YOR080W, strain dia2, stronger effect = lower value 0.985 | S. cerevisiae deletion strains, locus YOR083W, strain WHI5, stronger effect = lower value 0.991 | S. cerevisiae deletion strains, locus YOR106W, strain vam3, stronger effect = lower value 0.999 | S. cerevisiae deletion strains, locus YOR136W, strain idh2, stronger effect = lower value 1 | S. cerevisiae deletion strains, locus YOR144C, strain elg1, stronger effect = lower value 0.983 | S. cerevisiae deletion strains, locus YOR184W, strain ser1, stronger effect = lower value 0.982 | S. cerevisiae deletion strains, locus YOR231W, strain MKK1, stronger effect = lower value 0.983 | S. cerevisiae deletion strains, locus YOR265W, strain rbl2, stronger effect = lower value 1 | S. cerevisiae deletion strains, locus YOR270C, strain vph1, stronger effect = lower value 1 | S. cerevisiae deletion strains, locus YOR290C, strain snf2, stronger effect = lower value 0.982 | S. cerevisiae deletion strains, locus YOR316C, strain cot1, stronger effect = lower value 0.972 | S. cerevisiae deletion strains, locus YPL051W, strain arl3, stronger effect = lower value 0.994 | S. cerevisiae deletion strains, locus YPL055C, strain LGE1, stronger effect = lower value 0.997 | S. cerevisiae deletion strains, locus YPL078C, strain atp4, stronger effect = lower value 0.99 | S. cerevisiae deletion strains, locus YPL106C, strain sse1, stronger effect = lower value 0.967 | S. cerevisiae deletion strains, locus YPL240C, strain hsp82, stronger effect = lower value 0.999 | S. cerevisiae deletion strains, locus YPL241C, strain CIN2, stronger effect = lower value 0.989 | S. cerevisiae deletion strains, locus YPL256C, strain CLN2, stronger effect = lower value 0.978 | S. cerevisiae deletion strains, locus YPR119W, strain clb2, stronger effect = lower value 0.974 | S. cerevisiae deletion strains, locus YPR141C, strain kar3, stronger effect = lower value 0.981 | S. cerevisiae deletion strains, locus YPR163C, strain tif3, stronger effect = lower value 0.977 | S. cerevisiae deletion strains, locus YPR167C, strain met16, stronger effect = lower value 0.979 | S. cerevisiae deletion strains, strain wtn01, stronger effect = lower value 0.98 | S. cerevisiae strains, strain wild type, stronger effect = lower value 1
